The text below walks through data of PubChem BioAssay (NCATS).

Assay [1] is described as follows: qHTS of pediatric cancer cell lines to identify multiple opportunities for drug repurposing: Primary screen for DAOY cells (AID 1347090). Further: nearly all actives have a fitted effect of over 55% in size. The following applies: DAOY medulloblastoma viability, CellTiter-Glo luminescence, 48 h; series mostly up to 46 µM. In short, it runs like this: (§1)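 Eight- or eleven-point concentration series, 48 h treatment at 37 degrees C in growth media; readout CellTiter-Glo luminescence. Potency and efficacy were taken from the concentration-response curves.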
Background: In qHTS, concentration-response curves come from the screen itself.

A short description of assay [2]: qHTS of pediatric cancer cell lines to identify multiple opportunities for drug repurposing: Primary screen for SJ-GBM2 cells (AID 1347091). The following applies: SJ-GBM2 viability, CellTiter-Glo luminescence, 48 h; series mostly up to 46 µM. The gist of the method: as §1
Assay [3] can be described thus: qHTS of pediatric cancer cell lines to identify multiple opportunities for drug repurposing: Primary screen for A673 cells (AID 1347092). Further: nearly all actives have a fitted effect of over 45% in size. The following applies: A673 Ewing sarcoma viability, CellTiter-Glo ATP luminescence, 48 h; series mostly up to 46 µM. In short, it runs like this:
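Cells are plated, rested 5 h, dosed by pintool, incubated 48 h, then lysed with CellTiter-Glo and read by luminescence. DMSO is the neutral control; bortezomib at 2.3 uM final is the positive control.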

Assay [4] in a line: qHTS of pediatric cancer cell lines to identify multiple opportunities for drug repurposing: Primary screen for TC32 cells (AID 1347089). Further: nearly all actives have a fitted effect of over 60% in size. As to conditions: TC32 Ewing sarcoma viability, CellTiter-Glo luminescence, 48 h; series mostly up to 45.8 µM. In short, it runs like this: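 Measured quantity: luminescence from CellTiter-Glo, reflecting metabolically active TC32 cells following 48 h of compound. Curves came straight from multi-point titrations, with 8 or 11 points in primary and 11 in confirmatory screening.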

The structures appear in SMILES notation. Records with an inconclusive call do not appear. Active and inactive are the calls of the source. The call rests on the fitted dose curve; in most records, active means well fitted curve in the direction sought with a large enough effect; inconclusive means small, poorly fitted or top-dose-only effect, or another doubt; inactive means no such curve, though single readings can be large; an effect the other way counts as inactive or inconclusive.
Potency means the concentration at half of the fitted maximal effect.

On to `O=C(C1CCCCC1)N1CC(=O)N2CCCc3ccccc3C2C1` (stereo not drawn), for which the Potency entry in assay [1], in assay [2] and in assay [3] was “inactive” each time.
For `Cc1nc(N)nc(N)c1-c1ccc(Cl)c(Cl)c1`, the Potency is 470 nM (active) in assay [4], 841 nM (active) in assay [1], 299 nM (active) in assay [2] and 1060 nM (active) in assay [3].
With `CCOC(=O)Oc1ccc(CCNC(=O)[C@H](CCSC)NC(C)=O)cc1OC(=O)OCC`, the Potency result in assay [1], in assay [2] and in assay [3] was “inactive” throughout.
For the molecule `CC[C@@]1(O)C(=O)OCc2c1cc1n(c2=O)Cc2c-1nc1ccccc1c2/C=N/OC(C)(C)C`, the Potency in assay [4] is 29.7 nM (active); in assay [1], 106 nM (active); in assay [2] it was 26.6 nM (active); in assay [3], 33.5 nM (active).
With `CNC[C@H](O)[C@@H](O)[C@H](O)[C@H](O)CO`, the Potency entry in assay [4], in assay [1], in assay [2] and in assay [3] was “inactive” in each case.
Turning to `CCCCCCCCCCCCCCCC[n+]1ccccc1`, the figures for the Potency in assay [1] and in assay [3] were 16800 nM (active) and 1680 nM (active), respectively.
For the molecule `CC[C@@H]([C@H](C)O)n1ncn(-c2ccc(N3CCN(c4ccc(OC[C@@H]5CO[C@@](Cn6cncn6)(c6ccc(F)cc6F)C5)cc4)CC3)cc2)c1=O`, the Potency result in assay [4] was “inactive”. In addition, the Potency in assay [2] is 18800 nM (active).
`CC(C)OP(=O)(CP(=O)(OC(C)C)OC(C)C)OC(C)C`: the Potency entry in assay [4], in assay [2] and in assay [3] was “inactive” in each case.
Regarding `COC(=O)c1cc(Cl)ccc1NS(=O)(=O)C(F)(F)F`, the Potency result in assay [4], in assay [1], in assay [2] and in assay [3] was “inactive” throughout.
In the case of `CCCCCCCCCCCCCCCCCCNC(=O)OC1CCN(C(=O)OC[C@H](COC(=O)N(Cc2cccc[n+]2CC)C(=O)c2ccccc2OC)OC)CC1`, in assay [3], the Potency was 8410 nM (active).
As to `CCn1ccc(NS(=O)(=O)c2ccc(N)cc2)nc1=O`, the Potency entry in assay [4], in assay [1], in assay [2] and in assay [3] was “inactive” throughout.
Regarding `CC(C)Cc1ccc(C(C)C(=O)OCc2ccccn2)cc1` (stereo not drawn), the Potency result in assay [4], in assay [1], in assay [2] and in assay [3] was “inactive” throughout.
For `CCCCCCCCCCCCCCCC[N+](C)(C)Cc1ccccc1`, the Potency in assay [3] was 13300 nM (active).
In the case of `CCOC(=O)CN1CCCC1=O`, the Potency result in assay [4], in assay [1], in assay [2] and in assay [3] was “inactive” each time.
